IEC-6 cytotox: cytotoxicity in IEC-6 intestinal epithelial cells, primary screen, cytotoxicity control for KLF5 inhibitor project, cell-based, luminescence; IEC-6 cytotoxicity, luminescence viability; inhibition, % at 5 µM; 0.78% of 290,000 active; AID 1825, 2009;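 also: 0% = plate median of test compound wells and 100% = cytotoxic reference compound wells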
Ba/F3 V617F tox: reduced viability of JAK2V617F-dependent Ba/F3 cells, primary screen, JAK2V617F inhibitor project, cell-based, Ba/F3 EpoR-JAK2V617F, luminescence. ATP luminescence. inhibition, % at 5.6 µM. 1.1% of 220,000 active;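 active = inhibition above the campaign mean plus 3 SD over all tested compounds, cut at about 24% in these data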;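 also: cytokine-independent growth of Ba/F3 cells driven by EpoR plus mutant JAK2; 0% = DMSO-treated cells and 100% = JAK inhibitor I control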
APP 5UTR inh: inhibitors of APP translation via 5'UTR reporter, primary screen, APP 5'UTR luciferase, SH-SY5Y cells; 0.82% of 190,000 active; SH-SY5Y APP 5'UTR-luciferase reporter, luminescence; inhibition, % at 2 µM;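 active = inhibition above a set limit, derived from the sample mean plus 3 SD, cut at about 45% in these data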
KLF5 inhibitor: KLF5 expression inhibitors, primary screen, DLD-1 cells, luminescence; DLD-1 KLF5 promoter-luciferase reporter; inhibition, % at 5 µM; 0.23% of 290,000 active; AID 1700, 2009;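 active = inhibition above a per-plate limit of that plate's mean compound inhibition plus 3 SD, cut at about 60% in these data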;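 also: 0% = DMSO wells and 100% = LY294002 at 200 µM; higher means less KLF5 promoter-driven luciferase light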
BaF3 parental: parental Ba/F3 cell viability inhibition, counter-screen for JAK2V617F inhibitor project, murine pro-B, CellTiter-Glo luminescence. 1.1% of 220,000 active. inhibition, % at 5.6 µM. CellTiter-Glo ATP luminescence;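 active = inhibition above a per-campaign cutoff, the mean inhibition of all tested compounds plus 3 SD, cut at about 27% in these data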;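 also: 0% = DMSO wells and 100% = JAK Inhibitor I control wells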
IEC-6 tox confirm: cytotoxic compounds in IEC-6 epithelial cells, confirmation, cytotoxicity control, cell-based, luminescence; inhibition, % at 5 µM; shares compounds with IEC-6 cytotox; AID 1907, 2009; 63% of 1,900 active; IEC-6 rat intestinal epithelial viability;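 also: 0% = vehicle and 100% = reference cytotoxic drug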
* hit, by the source's call; . = no result given. In the library only some 1.9% were active in any assay of this set; here they are far more common. Rule as the data show it, unless noted: active = inhibition above about 22%; inactive = the rest.

SMILES	IEC-6 cytotox	Ba/F3 V617F tox	APP 5UTR inh	KLF5 inhibitor	BaF3 parental	IEC-6 tox confirm
Cn1c(N)c(C(=O)Nc2ccc(-c3ccccc3)cc2)sc1=S	6	3	.	-9	2	.
COc1ccc(S(=O)(=O)N(CC(=O)NCc2cccnc2)c2ccc(F)cc2)cc1OC	2	4	0	-27	5	.
O=C(Cc1ccc(Br)cc1)NCc1ccccc1	60*	.	.	35	.	45*
Cc1ccc2ncnc(Nc3ccccc3)c2c1	17	-3	2	0	19	.
Cc1ccc(NC(=O)C2CCN(S(=O)(=O)c3ccc(N4CCCC4=O)cc3)CC2)cc1Cl	27*	.	.	-42	.	13
O=C(CN(C(=O)CCC(=O)Nc1ccccn1)c1ccc(F)cc1)NCc1ccc(F)cc1	6	.	.	-29	.	.
CCOC(=O)c1[nH]c(C)c(C(=O)c2cc(F)ccc2F)c1C	88*	63*	95*	51	78*	65*
CC(=O)c1sc2nsc(SCCN3CCOCC3)c2c1N	24*	-3	.	0	-2	7
C/C(=N\NC(=O)c1cc(C2CC2)nc2ccccc12)c1ccc(C)s1	4	-4	3	-20	3	.
O=C(Nc1ccc(C(=O)NC2CCCCC2)cc1)c1cccnc1	-1	5	6	4	4	.
Cc1ccc(N(C(=O)c2csnn2)C(C(=O)NC2CCCC2)c2cccnc2)c(C)c1 (stereo not given)	-2	.	.	4	.	.
COc1ccc(S(=O)(=O)Cc2ccc(C(=O)N3CCN(c4cccc(C)c4C)CC3)o2)cc1	2	1	-14	-8	5	.
Cc1ccc(-n2c(O)c(/C=C3/C(c4ccccc4)=Nc4ccccc43)c(=O)[nH]c2=O)cc1	66*	74*	76*	28	61*	60*
Cc1nnc(N/N=C/c2cc(C)n(-c3ccc(F)cc3)c2C)n1N	99*	2	2	-12	5	-4
COc1ccc(C(c2c(O)ccc3ccccc23)N2CCOCC2)c(OC)c1 (stereo not given)	35*	-1	-74	-38	0	-1
COc1ccc(CNC(=O)c2c(C)oc3c2C(=O)c2ccccc2C3=O)cc1	3	3	10	-22	4	.
CCOC(=O)c1ccc(NC(=S)N2CCN(C(=O)C3CCCO3)CC2)cc1 (stereo not given)	29*	.	.	-7	.	7
Cc1ccc(C(=O)Cn2c(C(=O)OCCO)cc3ccccc32)cc1	26*	.	.	-6	.	10
CC(=O)/C(C#N)=C1\NC(=O)C(Cc2ccc(C)c(Cl)c2)S1 (stereo not given)	72*	2	.	21	4	48*
CCOC(=O)c1sc(N)c(C(=O)Nc2ccccc2OC)c1C	38*	40*	47*	12	36*	46*
CC1=CC(C)(C)Nc2ccc(OS(=O)(=O)c3ccc(C)cc3)cc21	-4	-3	0	-27	1	.
O=c1[nH]c(/C=C/c2ccccc2Cl)nc2ccccc12	39*	.	.	-50	.	24*
C=CCn1c(SCC(=O)NCC)nc2sc3c(c2c1=O)CCC3	6	.	.	-5	.	.
CCOC(=O)N1CCN(C(=O)c2ccccc2-c2ccccc2)CC1	40*	53*	39	38	47*	35*
Cc1ccc2c(c1)N(CCC(=O)NC1CCCCC1)C(=O)CO2	3	.	.	11	.	.
SMILES	IEC-6 cytotox	Ba/F3 V617F tox	APP 5UTR inh	KLF5 inhibitor	BaF3 parental	IEC-6 tox confirm
CCCCCN=Cc1c(C)[nH]n(-c2nc3ccccc3s2)c1=O	45*	48*	-55	-39	46*	51*
O=C(Nc1ccccc1SCC1CSc2nc3ccccc3c(=O)n21)c1cccc(Cl)c1 (stereo not given)	69*	3	-1	30	5	42*
Cc1nc(NC2=NCN(C3CCCCC3C)CN2)nc2ccccc12 (stereo not given)	6	2	-8	16	1	.
COc1cc(/C=N/O)ccc1OCc1ccc(Cl)cc1	-1	-3	-191	-254	4	.
CCCCCCn1c2c(c(=N)c3c1CCC3)CCC2	24*	98*	-16	55	78*	26*
CCN(C(=S)Nc1ccc(C(C)=O)cc1)C1CCCCC1	2	1	-28	-19	9	.
O=C1C(C=NCc2ccncc2)=C(O)c2ccccc21	0	-5	-17	-45	2	.
C/C(=N\Nc1nc(C)cc(-c2ccccc2)n1)c1ccccc1	26*	.	.	-29	.	8
CC1CCCN(C(=O)C2CCN(S(=O)(=O)c3cccc4nonc34)CC2)C1 (stereo not given)	-9	.	.	-6	.	.
O=C(c1ccc2c(c1)OCO2)N1CCCc2ccccc21	7	7	-26	6	8	.
Cc1occc1C(=O)N/N=C/c1ccc(-c2ccccc2)cc1	28*	.	.	-15	.	31*
CC(C)C(CCNC1CCN(C)CC1)c1ccc(Cl)cc1 (stereo not given)	36*	.	.	-48	.	57*
CCN1CCN(C(=O)C2CCC(=O)N(CCCN3CCCC3=O)C2)CC1 (stereo not given)	-4	.	.	-15	.	.
COC(=O)c1ccccc1NC1=C/C(=N\S(=O)(=O)c2ccc(C(=O)O)cc2)c2ccccc2C1=O	28*	.	.	-6	.	13
COc1cc(NC(=O)c2ccc([N+](=O)[O-])o2)ccc1NC(=O)c1cccs1	-3	4	35	-32	5	.
Cc1cnc(NC(=O)CCc2ccccc2)s1	31*	.	.	-38	.	13
O=C(NNC(=O)C1CC(=O)N(Cc2ccccc2)C1)c1ccc(Br)cc1 (stereo not given)	-4	.	.	-7	.	.
Fc1ccc(NC(=S)Nc2ccc(Cl)cc2Cl)cc1	-2	1	-2	-7	7	.
CNC(=O)C12N=CNN=C1N(C)C(=O)N2C (stereo not given)	-1	-2	-4	-10	4	.
COc1ccc(OC)c(NC(=O)C(C)N2c3cccc4cccc(c34)S2(=O)=O)c1 (stereo not given)	5	.	.	17	.	.
CC(=O)NC(c1ccccc1)c1cc([N+](=O)[O-])c2cccnc2c1O (stereo not given)	-6	3	-21	-20	10	.
